Where “and” joins values, the source holds several entries; their conditions need not be identical. Equal values may be shown once. Inconclusive results are not listed. More than one record can exist for a structure, and the calls need not agree. Calls of active or inactive are those of the source. Calls come from the whole dose curve; as a rule, active = well fitted curve in the direction sought with a large enough effect; inconclusive = small, poorly fitted or top-dose-only effect, or another doubt; inactive = no such curve, though single readings can be large; an effect the other way counts as inactive or inconclusive.
Columns and labels:
[1] = tested on: HEK293; test: Cytotoxic Profiling of Annotated Libraries Using Quantitative High-Throughput Screening (AID 1296008); conditions: Five cell lines viability, CellTiter-Glo ATP luminescence, 48-72 h; max response: stronger effect = lower value; note: nearly all actives have a fitted effect of over 60% in size
Method in brief: (§1)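 Cytotoxicity was measured as CellTiter-Glo ATP luminescence, read after 10 min at room temperature. Compound treatment of the cells lasted 48 or 72 hr at 37 degrees Celsius in a qHTS format.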

[2] = tested on: HaCat; test: as above; conditions: Five cell lines viability, CellTiter-Glo ATP luminescence, 48-72 h; max response: stronger effect = lower value
Method in brief: as §1

[3] = tested on: NIH3T3; test: as above; conditions: Five cell lines viability, CellTiter-Glo ATP luminescence, 48-72 h; max response: stronger effect = lower value
Method in brief: as §1

[4] = tested on: MCC-13; test: qHTS assay to identify novel small-molecules to repurpose for Merkel cell carcinoma treatment (AID 1296009); conditions: MCC and control cell lines, CellTiter-Glo viability, 72 h; series mostly up to 46 µM; note: nearly all actives have a fitted effect of over 60% in size
Method in brief: (§2)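 72 hr, 37 degree celsius; NPC 8-pt / MIPE 11-pt dose response; compound pinned in DMSO; CellTiter-Glo, 10 min RT, luminescence; normalized to no-cell and DMSO controls.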

[5] = tested on: UISO; test: as above; conditions: MCC and control cell lines, CellTiter-Glo viability, 72 h; series mostly up to 46 µM
Method in brief: as §2

[6] = tested on: HeLa; test: Primary qHTS to identify gynecologic anti-cancer compounds using libraries of approved drugs and bioactive compounds (AID 1345084); conditions: Gynecologic cancer cell panel viability, ATPlite luminescence, 48 h; series mostly up to 57.5 µM; note: nearly all actives have a fitted effect of over 55% in size
Method in brief: (§3)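 Cell viability after 48 h drug treatment, ATPlite luminescence readout; five doses.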

[7] = tested on: Hek293T; test: as above; conditions: Gynecologic cancer cell panel viability, ATPlite luminescence, 48 h, control line for the selectivity index; series mostly up to 57.5 µM
Method in brief: as §3

[8] = tested on: MKL-2; test: qHTS assay to identify novel small-molecules to repurpose for Merkel cell carcinoma treatment (AID 1296009); conditions: MCC and control cell lines, CellTiter-Glo viability, 72 h; series mostly up to 46 µM; note: nearly all actives have a fitted effect of over 60% in size
Method in brief: as §2

[9] = tested on: CAOV3; test: Primary qHTS to identify gynecologic anti-cancer compounds using libraries of approved drugs and bioactive compounds (AID 1345084); conditions: Gynecologic cancer cell panel viability, ATPlite luminescence, 48 h; series mostly up to 57.5 µM; note: nearly all actives have a fitted effect of over 55% in size
Method in brief: as §3

[10] = tested on: JEG-3; test: as above; conditions: Gynecologic cancer cell panel viability, ATPlite luminescence, 48 h; series mostly up to 57.5 µM
Method in brief: as §3

[11] = tested on: KB-3-1; test: Cytotoxic Profiling of Annotated Libraries Using Quantitative High-Throughput Screening (AID 1296008); conditions: Five cell lines viability, CellTiter-Glo ATP luminescence, 48-72 h; max response: stronger effect = lower value; note: nearly all actives have a fitted effect of over 60% in size
Method in brief: as §1

[12] = tested on: WaGa; test: qHTS assay to identify novel small-molecules to repurpose for Merkel cell carcinoma treatment (AID 1296009); conditions: MCC and control cell lines, CellTiter-Glo viability, 72 h; series mostly up to 46 µM; note: nearly all actives have a fitted effect of over 60% in size
Method in brief: as §2

[13] = tested on: C33A; test: Primary qHTS to identify gynecologic anti-cancer compounds using libraries of approved drugs and bioactive compounds (AID 1345084); conditions: Gynecologic cancer cell panel viability, ATPlite luminescence, 48 h; series mostly up to 57.5 µM; note: nearly all actives have a fitted effect of over 55% in size
Method in brief: as §3

[14] = tested on: CASKI; test: as above; conditions: Gynecologic cancer cell panel viability, ATPlite luminescence, 48 h; series mostly up to 57.5 µM
Method in brief: as §3

[15] = tested on: MKL-1; test: qHTS assay to identify novel small-molecules to repurpose for Merkel cell carcinoma treatment (AID 1296009); conditions: MCC and control cell lines, CellTiter-Glo viability, 72 h; series mostly up to 46 µM; note: nearly all actives have a fitted effect of over 60% in size
Method in brief: as §2

[16] = tested on: NIH3T3; test: as above; conditions: MCC and control cell lines, CellTiter-Glo viability, 72 h; at 44.8 µM (top of the series) unless noted
Method in brief: as §2

[17] = tested on: Es-2; test: Primary qHTS to identify gynecologic anti-cancer compounds using libraries of approved drugs and bioactive compounds (AID 1345084); conditions: Gynecologic cancer cell panel viability, ATPlite luminescence, 48 h; series mostly up to 57.5 µM; note: nearly all actives have a fitted effect of over 55% in size
Method in brief: as §3

[18] = tested on: MCC-26; test: qHTS assay to identify novel small-molecules to repurpose for Merkel cell carcinoma treatment (AID 1296009); conditions: MCC and control cell lines, CellTiter-Glo viability, 72 h; series mostly up to 46 µM; note: nearly all actives have a fitted effect of over 60% in size
Method in brief: as §2

[19] = tested on: HACAT; test: as above; conditions: MCC and control cell lines, CellTiter-Glo viability, 72 h; series mostly up to 44.8 µM
Method in brief: as §2
% is set by controls: 0 for no effect and ±100 for the full control effect; potency is the fitted concentration of half-maximal effect.

CS(=O)(=O)N1CCN(Cc2cc3nc(-c4cccc5[nH]ncc45)nc(N4CCOCC4)c3s2)CC1
inactive: Potency [4]
active: Potency [1] 372 nM and 1.84 µM | Potency [2] 29.6 nM | Potency [3] 296 nM and 1.3 µM | Potency [5] 1.32 µM | Potency [6] 3.55 µM | Potency [7] 2.51 µM

CC(C)c1cc(-c2n[nH]c(=O)n2-c2ccc3c(ccn3C)c2)c(O)cc1O
active: Potency [1] 46.9 nM and 41.1 nM | Potency [2] 65.1 nM | Potency [3] 105 nM and 116 nM | Potency [4] 0.132 µM | Potency [5] 0.372 µM | Potency [7] 0.316 µM
inactive: Potency [8] | Potency [9] | Potency [6] | Potency [10]

Cn1c2ccccc2c2c3c(c4c5ccccc5n(CCC#N)c4c21)CNC3=O
active: Potency [1] 2.35 µM and 7.31 µM | Potency [3] 10.5 µM | Potency [5] 2.09 µM | Potency [12] 6.62 µM
inactive: max response [11] 4.23% and -14.5% | max response [3] -14.2% | Potency [13] | Potency [14] | Potency [6] | Potency [7] | Potency [10]

O=C(O)c1ccc2c(c1)nc(Nc1cccc(Cl)c1)c1ccncc12
active: Potency [1] 10.3 µM | Potency [11] 20.6 µM | Potency [8] 5.26 µM | Potency [5] 4.18 µM | Potency [14] 35.5 µM
inactive: max response [11] 6.46% | outcome [3] | Potency [15] | outcome [16] | Potency [10]

CC(C)(O)c1cc2nc(-c3cnc(N)nc3)nc(N3CCOCC3)c2s1
active: Potency [1] 372 nM and 1.3 µM | Potency [2] 264 nM and 1.64 µM | Potency [3] 0.418 µM | Potency [13] 3.55 µM | Potency [6] 3.98 µM | Potency [7] 2 µM
inactive: Potency [8]

O=C(CCCCCCNC(=O)c1cnc(N(c2ccccc2)c2ccccc2)nc1)NO
active: Potency [1] 13.2 µM and 7.31 µM | Potency [2] 16600 nM | Potency [11] 11.8 µM and 8.2 µM | Potency [15] 9.35 µM | Potency [8] 5.9 µM | Potency [12] 2.96 µM | Potency [6] 11.2 µM | Potency [10] 15.8 µM

O=C(O)C1(Cc2cccc(Nc3nccs3)n2)CCC(Oc2cccc(Cl)c2F)CC1 (configuration not stated)
inactive: Potency [8] | Potency [13] | Potency [14] | Potency [17] | Potency [7] | Potency [10]
active: Potency [1] 2.64 µM and 1.3 µM | Potency [2] 5.26 µM and 4.61 µM | Potency [11] 2.35 µM | Potency [4] 10.5 µM | Potency [6] 6.31 µM

COc1cccc2c(NCc3ccccc3)nc(-n3c(N)nc4ccccc43)nc12
inactive: max response [11] -11.5%
active: Potency [1] 7.43 µM and 11.6 µM | Potency [3] 10.5 µM | Potency [15] 9.35 µM | Potency [8] 4.69 µM | Potency [5] 6.62 µM | Potency [12] 9.35 µM | Potency [13] 28.2 µM | Potency [14] 25.1 µM | Potency [6] 25.1 µM

CCCCCN(CCC12CC3CC(CC(C3)C1)C2)C(=O)NCCCc1ccncc1
inactive: max response [2] -32% | max response [3] -9.34% | Potency [4] | Potency [18] | Potency [15] | Potency [8] | Potency [5] | Potency [12] | Potency [13] | Potency [9] | Potency [14] | Potency [17] | Potency [6] | Potency [7] | Potency [10]

COc1cc2ncn(-c3cc(OCc4ccccc4C(F)(F)F)c(C(N)=O)s3)c2cc1OC
inactive: max response [3] -29.2% | Potency [8]
active: Potency [1] 0.469 µM | Potency [11] 0.418 µM

C=C1C(=CC=C2CCC[C@]3(C)[C@@H]([C@H](C)C=C[C@H](C)C(C)C)CC[C@@H]23)C[C@@H](O)C[C@@H]1O
active: Potency [15] 1.18 µM | Potency [8] 0.332 µM | Potency [5] 8.33 µM | Potency [12] 0.118 µM
inactive: outcome [2] | outcome [11] | Potency [19]

CCCCN1CCC(CNC(=O)c2c3n(c4ccccc24)CCCO3)CC1
inactive: Potency [4] | Potency [18]

Cn1c2cc(S(C)=O)sc2c2cnn(Cc3cccc(N)c3)c(=O)c21 (configuration not stated)
inactive: max response [2] -2.01% | max response [11] -13.5% | max response [3] -11.6% | Potency [4] | Potency [18] | Potency [15] | Potency [8] | Potency [12]

CC=C1NC(=O)[C@H]2CSSCCC=C[C@H](CC(=O)N[C@H](C(C)C)C(=O)N2)OC(=O)[C@H](C(C)C)NC1=O
active: Potency [2] 37.2 nM | Potency [3] 0.0469 µM | Potency [4] 0.235 µM | Potency [18] 0.0662 µM | Potency [8] 0.0166 µM | Potency [5] 0.0166 µM | Potency [12] 0.0264 µM

Source: PubChem BioAssay (NCATS)
